Results taken from PubChem BioAssay AID1868 (National Center for Advancing Translational Sciences (NCATS), 2009).
Among all 270,000 compounds or so, about 20 (0.007%) were called active. The call rests on the fitted dose curve; in most records, active means well fitted inhibition curve with a large enough effect; inconclusive means small, poorly fitted or top-dose-only effect, or effect the other way; inactive means flat fitted curve, though single readings scatter. These entries were drawn from the full list.

Biological target: Galactokinase (Homo sapiens) (UniProt P51570)
Test: qHTS Assay for Inhibitors of Human Galactokinase (GALK)
Settings: Purified GALK, Kinase-Glo residual ATP luminescence; series mostly up to 57.5 µM
Text: NIH Molecular Libraries Probe Production Centers Network [MLPCN] NIH Chemical Genomics Center [NCGC] MLPCN Grant: R03 MH085689-01 Assay Submitter (PI): Kent Lai (University of Utah School of Medicine, 50 N Mario Capecchi Drive, Salt Lake City, UT 84132) NCGC Assay Overview: Inherited deficiency of galactose-1-phosphate uridyltransferase (GALT) can result in a potentially lethal disorder called Classic Galactosemia (OMIM 230400). Several lines of evidence indicate that an elevated level of galactose-1-phosphate (gal-1-p), the product of galactokinase (GALK), is a major, if not sole, pathogenic mechanism in patients with classic galactosemia. Therefore, finding inhibitors of GALK is a potential novel therapy for this inherent metabolic disease and is the long term goal of this project. GALK (provided by the assay submitter) was assayed using ATP and D-(+)-Galactose (Sigma-Aldrich cat# G0750) as substrates. Promega Kinase-Glo Plus (cat# V3774) technology was used to detect the residual ATP following kinetic reaction. Briefly, the Kinase-Glo Plus contains Ultra-Glo [2] luciferase and D-luciferin which generates a bioluminescence signal from the remaining ATP.
NCGC Assay Protocol Summary: Three uL/well of ATP-buffer solution (35 uM ATP, 20mM HEPES pH8.0, 5 mM MgCl2, 60 mM NaCl, 1 mM DTT, 0.01% BSA final concentration) was dispensed into 1536-well, assay plates (Greiner, solid white medium-binding plates) with Aurora Discovery BioRAPTR Flying Reagent Dispenser (FRD; Beckton-Dickenson). Compound solution (23 nL) was transferred to the assay plate using the Kalypsys 1536-pin tool. One uL/well GALK-galactose solution (5 nM GALK, 100 uM galactose, 20 mM HEPES pH8.0, 5 mM MgCl2, 60 mM NaCl, 1 mM DTT, 0.01% BSA final concentration) was then added using the FRD yielding a total kinase reaction volume of 4 uL/ well. After 1 hour of room temperature incubation, 4 uL Kinase-Glo Plus reagent was added for a final assay volume of 8 uL/ well. Luminescence was detected with the ViewLux plate reader (Perkin Elmer, Waltham, MA) after 10 min incubation using a 1 sec exposure time and 2x binning.

Chain of Galactokinase (Homo sapiens) (P51570 whole entry, looked up): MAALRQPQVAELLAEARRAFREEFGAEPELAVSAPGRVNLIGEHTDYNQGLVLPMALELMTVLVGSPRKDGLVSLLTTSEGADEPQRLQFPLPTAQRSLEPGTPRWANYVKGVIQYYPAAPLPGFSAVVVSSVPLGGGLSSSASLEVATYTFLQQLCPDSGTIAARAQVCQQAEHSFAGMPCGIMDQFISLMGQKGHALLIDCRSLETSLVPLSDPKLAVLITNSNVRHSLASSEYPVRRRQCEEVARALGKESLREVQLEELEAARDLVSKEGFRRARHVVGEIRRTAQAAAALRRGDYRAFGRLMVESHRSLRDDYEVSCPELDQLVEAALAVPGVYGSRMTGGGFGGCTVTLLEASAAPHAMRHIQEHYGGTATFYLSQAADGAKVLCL

outcome, inactive:
Brc1ccccc1CN1CCC(Cc2ccccc2)CC1
CC1CCN(C2=NC(=O)/C(=C/c3ccc(O)cc3)S2)CC1
CC1(C)Cc2c(sc(NC(=O)C(=O)N3CCOCC3)c2C#N)CO1
COc1cc(Cl)ccc1OCc1cc(C(=O)N2CC[C@@H]3CCCC[C@H]3C2)no1
CCOc1ccc(CN2CCNC(=O)C2CC(=O)NCCCC2CCCC2)cc1 (configuration not stated)
CCOc1ccc(S(=O)(=O)N2CCCC(C(=O)N3CCC(C(N)=O)CC3)C2)cc1Cl (configuration not stated)
C=CCOc1ccc(/C=C/C(=O)OCC(=O)NC2CCCCCC2)cc1
CN(c1ccccc1)S(=O)(=O)c1ccc(NC(=O)COc2ccccc2)cc1
Oc1cccc(/C=N/Nc2ccc(Cl)nn2)c1O
O=C(NCCNc1ccc([N+](=O)[O-])cc1Cl)c1ccccc1F
COc1ccc(S(=O)(=O)/N=C2\C=C(NS(=O)(=O)c3ccccc3)C(=O)c3ccccc32)cc1
Cn1c(Nc2cccc(Cl)c2)nc2ccccc21
CCn1c(=O)c(C(=O)NCc2ccc3c(c2)OCO3)c(O)c2ccccc21
O=C(Nc1ccc(Cl)c(Cl)c1)c1ccccc1NC(=O)C1CC=CCC1C(=O)O (configuration not stated)
Cc1cccc(N2CCN(C(=O)CCS(=O)(=O)c3ccc4c(c3)NC(=O)C(C)S4)CC2)c1C (configuration not stated)
CC(C)(C)NC(=O)C(c1ccc(Cl)cc1)N(CCO)C(=O)c1snc(C(N)=O)c1N (configuration not stated)
O=C(CN1CCCC1)Nc1sc2c(c1C(=O)Nc1ccccc1)CCCC2
O=C(N/N=C/c1cccc(OCc2ccccc2)c1)c1ccc(Br)o1
Cc1cc(C)n(CC(O)COc2ccc(C(C)(C)C)cc2)n1 (configuration not stated)
COc1ccc(Oc2cn[nH]c2-c2ccc(OC)cc2O)cc1
CSc1nnc(NC(=O)c2nc(S(=O)(=O)Cc3ccc(C)cc3)ncc2Cl)s1
Cc1cc(N=Nc2ccc3ccccc3c2)ccc1O
Cc1ccc(-c2nc(-c3ccncc3)no2)c(C)c1
CCCNC(=O)CCn1nc(-c2ccccc2)c2ccccc2c1=O
COc1ccc(C(=O)/C=C/c2cccnc2)c(OC)c1
COc1ccc(S(=O)(=O)N2CCN(C(=O)N(C)C)C2C)cc1 (configuration not stated)
CN(C)S(=O)(=O)N1CCC(Oc2cccc(C(=O)NCCCC3CCCC3)c2)CC1
O=C(Nc1ccccc1)c1ccc2c(c1)OCCCO2
Cc1[nH]n(C(N)=S)c(=O)c1N=Nc1ccc(Cl)cc1Cl
O=C(NC(=S)Nc1ccc(Cl)cc1Cl)C1CC1
COc1cccc(CNc2ncc(-c3ccccc3)n2C)c1
CCOc1ccccc1/C=N/Nc1nc2ccccc2o1
COc1ccc(CNc2cc(C)cc(C)c2)cc1OC
Cc1ccc(NC(=O)Nc2cccnc2)cc1
COc1ccc2cc(C(=O)C3CCCN(C(=O)c4sc(C)nc4C)C3)ccc2c1 (configuration not stated)
CC(C)(C)C(=O)Nc1ccc(-c2cn3cccnc3n2)cc1
CC1(C(=O)N/N=C/c2cc3c(cc2Br)OCO3)CC1(Br)Br (configuration not stated)
c1ccc(Cc2ccc(OCCn3ccnc3)cc2)cc1
CNS(=O)(=O)c1ccc(NC(=O)Nc2ccc3c(c2)OCO3)cc1
CC(=O)N(C)c1ccc(NC(=O)Nc2cccc3ccccc23)cc1
Cc1nonc1NC(=O)c1oc2ccccc2c1C
O=C(NCCCN1CCOCC1)c1ccc2c(c1)N(Cc1cccc(F)c1)C(=O)c1ccccc1S2
CSc1ccccc1OCc1cc(C(=O)N2C[C@H]3CC[C@H]2C3)no1
O=C(CNC(=O)Cc1ccccc1)N=Nc1c(O)[nH]c2ccc(Br)cc12
O=C(O)Cc1ccc(NC(=O)Nc2cccc3ccccc23)cc1
COc1ccc(C(=O)NC2=NCCS2)c(OC)c1
CCCOC1CCCN(C(=O)c2cc(COc3cncc(Cl)c3)on2)C1 (configuration not stated)
CCc1ccc(C(=O)NC(=S)Nc2ccccc2N2CCOCC2)cc1
Nc1cc(N)nc(SCc2cccc(F)c2)n1
Cc1ccc(NS(=O)(=O)c2ccc3c(c2)n(C)c(=O)c(=O)n3C)c(C)c1
COc1ccc(N(Cc2ccc(N(C)C)cc2)C(=O)c2ccc(S(C)(=O)=O)cc2)cc1
CCCCC(=O)Nc1ccccc1N1CCN(c2ccc(F)cc2)CC1
CC(=O)Nc1ccc(NC(=O)C2CCCN2S(=O)(=O)c2cccc(C(F)(F)F)c2)cc1 (configuration not stated)
COc1ccc(-c2noc(CCCC(=O)NC3CCCC3)n2)cc1OC
O=C(/C=C/c1ccco1)NC(=S)Nc1ccccc1Br
COc1ccc(CCNC(=O)C2CCCN(S(=O)(=O)c3ccc(OC)cc3)C2)cc1 (configuration not stated)
Cc1ccnc(NC(=O)CCNS(=O)(=O)c2ccc(C)c(C)c2)c1
O=C(Nc1nnc(C2CC2)s1)c1cc(Cl)sc1Cl
COc1ccc(Nc2ncnc3sc(C)cc23)cc1
O=C(CN1CCC(NC(=O)C2CC2)CC1)Nc1ccccc1[N+](=O)[O-]
Cc1cccc(C(=O)NC(=S)N(C)C2CCCCC2)c1
CN(CCO)c1ccc(/C=N/Nc2nncc3ccccc23)cc1
O=C(NCC(=O)N1CCN(c2ccccc2F)CC1)c1cccs1
Cc1ccc2nc(N3C(=O)C(O)=C(C(=O)c4ccco4)C3c3cccc(O)c3)sc2c1 (configuration not stated)
C[n+]1cc(-c2ccccc2)oc1-c1ccccc1
Cc1cnc(NC(=O)c2ccc(Cl)nc2)s1
C=CCN1CCN(C(=O)CCCc2ccccc2)CC1
COc1ccc(N2CCN(S(=O)(=O)c3ccc4c(c3)N(C(C)=O)CCO4)CC2)cc1
O=C(O)CCC(=O)N(Cc1ccccc1)Cc1ccccc1
Cc1noc(C)c1CCC(=O)N1CCCC(CO)(Cc2ccccc2)C1 (configuration not stated)
O=C(c1noc2c1CCCC2)N1CCc2ccccc2C1
Cc1cccc(NC(=O)c2ccc3c(=O)n(CC4CCCO4)c(=S)[nH]c3c2)c1 (configuration not stated)
COc1cccc(NC(=O)C(=O)c2cn(CC(=O)N3CCOCC3)c3ccccc23)c1
CCOC(=O)C1CCCN(CCSc2ccc(C)cc2)C1 (configuration not stated)
O=C(Nc1ccc(S(=O)(=O)NCC2CCCO2)cc1)c1ccc(F)cc1 (configuration not stated)
Cc1ccccc1NC(=S)NC(=O)Cc1ccc(Cl)cc1
COCCN1CCN(C(=O)c2cc(COc3ccc(F)cc3Cl)on2)CC1
COc1ccc(N(C(=O)c2snc(C(N)=O)c2N)C(C(=O)NC2CCCC2)c2ccc(C)o2)c(OC)c1 (configuration not stated)
O=C(CCl)NNc1nc(-c2ccccc2)c2cc(Cl)ccc2n1
CCOC(=O)Nc1ccc2c(c1)N(C(=O)CCCl)c1ccccc1[S@]2=O
NC(=O)CSc1nnc(NC(=O)c2ccc(Br)o2)s1
CN(C(=O)CCN1C(=O)/C(=C/c2ccccc2F)SC1=S)C1CCS(=O)(=O)C1 (configuration not stated)
O=C(CC(n1cncn1)C(Cl)(Cl)Cl)c1ccc([N+](=O)[O-])cc1 (configuration not stated)
Cc1ccc(NC(=O)CSc2cccc3cccnc23)c(C)c1
Cc1ccc(/C=N/NC(=O)c2cc3ccccc3cc2O)o1
COc1ccc(OCc2cc(C(=O)N3CCCC3)no2)c2ccccc12
COc1ccccc1C(=O)NC(=S)Nc1ccccc1N1CCCCC1
COc1ccc([N+](=O)[O-])cc1N(CC(=O)Nc1ccccc1C(=O)N1CCOCC1)S(C)(=O)=O
COc1cccc(C(=O)N/N=C(\C)c2cccc(NC(=O)c3ccc(F)cc3)c2)c1OC
Oc1ccccc1-c1cc(-c2ccc(Cl)cc2)n[nH]1
CCSc1nc2sc3c(c2c(=O)n1-c1ccc(C)cc1)CCN(C)C3
COc1ccc(NCCc2ccccn2)cc1
Cc1ccc(NS(=O)(=O)c2ccc3c(c2)oc(=O)n3C)c(C)c1
O=C(Nc1cccc(Cl)c1Cl)c1ccccc1NC(=O)C1CC=CCC1C(=O)O (configuration not stated)
S=C(Nc1ccc(Cl)cc1Cl)N1CCCC1
O=C(Nc1ccnn1C1CCN(Cc2cccc(OCCO)c2)CC1)C1CCCC1
CC(C)(C)c1ccc(Cn2nnc3c(=O)[nH]c(C4CCCN(C(=O)c5ccco5)C4)nc32)cc1 (configuration not stated)
CCc1ccccc1OCC(=O)Nc1ccc2c(c1)OCCO2
O=[N+]([O-])c1ccc2c(c1)Nc1nc3ccccc3nc1N2
CC1CN(C(=O)CCC(=O)NCCCN2CCC(Cc3ccccc3)CC2)c2cc(Cl)ccc2O1 (configuration not stated)
Cc1ccc(CSc2nsc(C)c2C#N)cc1
CC(=O)c1ccc(NC(=O)c2sc3nc4n(c(=O)c3c2C)CCCCC4)cc1
CC(C)=CCN1CCN(CCCc2ccccc2)CC1CCO (configuration not stated)
O=C(Nc1ccc(C2CC2(Cl)Cl)cc1)c1cccc([N+](=O)[O-])c1 (configuration not stated)
COc1ccccc1/C=C/C(=O)NC(=S)N1CCOCC1
COC(=O)c1ccc(COc2ccc(/C=C/C(=O)c3ccc(OC)c(CSCC(=O)O)c3)cc2OC)cc1
COc1ccc(NC(=O)CCCC2CCCCC2)c(OC)c1
O=c1c2ccccc2ncn1CCCCOc1ccccc1F
Brc1ccccc1/C=N/Nc1nc2ccccc2o1
COc1ccc(OC)c(NC(=O)Cc2cccs2)c1
CC(CN1CCOCC1)OC(=O)c1ccc(C(C)(C)C)cc1 (configuration not stated)
O=C(CNC(=O)c1ccc(F)cc1)c1ccccc1
